Reference: the supplement of paper PMC7366291
Where a name gives a salt, the structure may show the parent alone. ± gives the standard deviation.

What follows are molecules tested on Danio rerio Tg(wt1b:EGFP) embryo, pronephros (assay: glomerular separation, fold change vs DMSO control; higher = glomeruli further apart (abnormal)). Settings: 25 µM; exposure: 24-48 hpf.
Summary of the method: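 Every feature is expressed as a fold change relative to the averaged DMSO-treated embryos of the same day. The exposure ran from 24 to 48 hpf at 28.5°C, with dechorionated Tg(wt1b:EGFP) zebrafish embryos in HEPES-buffered E3 containing 0.003% PTU, 0.5% DMSO and 25 μM compound. Dorsal pronephros images taken in agarose-filled 96-well plates were reduced to maximum projections, on which 16 reference points were set by hand in Fiji for a macro to compute distances and angles. Values more than 2 SD from the feature mean were not used.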

Compound | glomerular separation
CCN(CC)CCc1nc(-c2ccccc2)no1 [Oxalamine citrate salt] | 0.929 ± 0.43
OCc1cc(C(O)CNCCCCCCOCCCCc2ccccc2)ccc1O (stereo not drawn) [Salmeterol] | 5.53 ± 1.4
CC(=O)OC(C)C[N+](C)(C)C (stereo not drawn) [Methacholine chloride] | 0.765 ± 0.28
C=CC[N@@+]12CC[C@@]34c5ccccc5N5/C=C6/[C@H]7C[C@H]8[C@@]9(CC[N@@+]8(CC=C)C/C7=C/CO)c7ccccc7N(/C=C(/[C@@H](C[C@@H]31)/C(=C\CO)C2)[C@H]54)[C@@H]69 [Alcuronium chloride] | 1.23 ± 0.57
CC(C)(C)NC[C@H](O)COc1ccccc1C1CCCC1 [Penbutolol sulfate] | 0.661 ± 0.15
CS(=O)(=O)OCCCCOS(C)(=O)=O [Busulfan] | 0.771 ± 0.21
Cc1c(C)c2c(c(C)c1O)CCC(C)(C(=O)O)O2 (stereo not drawn) [Trolox] | 0.733 ± 0.23
CN1CCCCC1CCN1c2ccccc2Sc2ccc([S+](C)[O-])cc21 (stereo not drawn) [Mesoridazine besylate] | 1.4 ± 1
COC(=O)[C@H](c1ccccc1Cl)N1CCc2sccc2C1 [Clopidogrel] | 1.06 ± 0.52
CN(C)CCC[C@@]1(c2ccc(F)cc2)OCc2cc(C#N)ccc21 [Escitalopram oxalate] | 1.13 ± 0.38
Cc1ncc(C[n+]2csc(CCO)c2C)c(N)n1 [Thiamine hydrochloride] | 0.951 ± 0.4
C[C@@H]1C[C@H]2[C@@H]3C[C@H](F)C4=CC(=O)C=C[C@]4(C)[C@@]3(Cl)[C@@H](O)C[C@]2(C)[C@H]1C(=O)COC(=O)C(C)(C)C [Clocortolone pivalate] | 1.59 ± 0.52
COc1ccccc1O [Guaiacol] | 1.03 ± 0.3
CCN(CC)CC(=O)Nc1c(C)cccc1C [Lidocaine hydrochloride] | 0.686 ± 0.29
O=C(Nc1ccccc1)OCC(CN1CCCCC1)OC(=O)Nc1ccccc1 (stereo not drawn) [Diperodon hydrochloride] | 1.1 ± 0.41
N#Cc1cc(NC(=O)C(=O)O)c(Cl)c(NC(=O)C(=O)O)c1 [Lodoxamide] | 1.24 ± 0.55
NC1CCN(c2nc3c(cc2F)c(=O)c(C(=O)O)cn3-c2ccc(F)cc2F)C1 (stereo not drawn) [Tosufloxacin hydrochloride] | 0.995 ± 0.36
NCCc1ccc(O)c(O)c1 [Dopamine hydrochloride] | 1.08 ± 0.44
CO[C@H]1/C=C/O[C@@]2(C)Oc3c(C)c(O)c4c(c3C2=O)C2=NC3(CCN(CC(C)C)CC3)NC2=C(NC(=O)/C(C)=C\C=C\[C@H](C)[C@H](O)[C@@H](C)[C@@H](O)[C@@H](C)[C@H](OC(C)=O)[C@@H]1C)C4=O [Rifabutin] | 1.4 ± 0.24
CC(C)NCC(O)c1ccc(NS(C)(=O)=O)cc1 (stereo not drawn) [Sotalol hydrochloride] | 0.82 ± 0.23
CC[C@@]1(O)C(=O)OCc2c1cc1n(c2=O)Cc2cc3c(CN(C)C)c(O)ccc3nc2-1 [Topotecan] | 1.74 ± 0.72
CCOC(=O)[C@H](CCc1ccccc1)N[C@@H](C)C(=O)N1Cc2ccccc2C[C@H]1C(=O)O [Quinapril hydrochloride] | 0.927 ± 0.39
CC(CN(C)C)CN1c2ccccc2CCc2ccccc21 (stereo not drawn) [Trimipramine maleate salt] | 0.996 ± 0.29
CCn1cc(C(=O)O)c(=O)c2cc(F)c(N3CCNCC3)cc21 [Norfloxacin] | 0.828 ± 0.22
NC(N)=Nc1nc(CSCC/C(N)=N/S(N)(=O)=O)cs1 [Famotidine] | 1.11 ± 0.48
CCc1cccc2c3c([nH]c12)C(CC)(CC(=O)O)OCC3 (stereo not drawn) [Etodolac] | 1.66 ± 0.82
COCCCOc1ccnc(C[S+]([O-])c2nc3ccccc3[nH]2)c1C (stereo not drawn) [Rabeprazole Sodium salt] | 0.694 ± 0.27
CCc1nc(N)nc(N)c1-c1ccc(Cl)cc1 [Pyrimethamine] | 0.78 ± 0.26
